# Source: PubChem BioAssay (National Center for Advancing Translational Sciences (NCATS))
# TSHR antagonist = human thyrotropin receptor antagonism; hit rate 0.2% among 330,000; P16473; AID 504810; activity change, negative = inhibition, % at 11.5 µM; TSHR-expressing cells, TSH-stimulated cAMP HTRF, 2 h; active compounds read low;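 active means activity change below a set negative limit, meaning inhibition stronger than a set level, cut at about -70% in these data; inconclusive means activity change between two set negative limits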; further: on the % scale 0 is the no-effect control and ±100 the full control effect
# Target sequence (P16473 whole entry, looked up): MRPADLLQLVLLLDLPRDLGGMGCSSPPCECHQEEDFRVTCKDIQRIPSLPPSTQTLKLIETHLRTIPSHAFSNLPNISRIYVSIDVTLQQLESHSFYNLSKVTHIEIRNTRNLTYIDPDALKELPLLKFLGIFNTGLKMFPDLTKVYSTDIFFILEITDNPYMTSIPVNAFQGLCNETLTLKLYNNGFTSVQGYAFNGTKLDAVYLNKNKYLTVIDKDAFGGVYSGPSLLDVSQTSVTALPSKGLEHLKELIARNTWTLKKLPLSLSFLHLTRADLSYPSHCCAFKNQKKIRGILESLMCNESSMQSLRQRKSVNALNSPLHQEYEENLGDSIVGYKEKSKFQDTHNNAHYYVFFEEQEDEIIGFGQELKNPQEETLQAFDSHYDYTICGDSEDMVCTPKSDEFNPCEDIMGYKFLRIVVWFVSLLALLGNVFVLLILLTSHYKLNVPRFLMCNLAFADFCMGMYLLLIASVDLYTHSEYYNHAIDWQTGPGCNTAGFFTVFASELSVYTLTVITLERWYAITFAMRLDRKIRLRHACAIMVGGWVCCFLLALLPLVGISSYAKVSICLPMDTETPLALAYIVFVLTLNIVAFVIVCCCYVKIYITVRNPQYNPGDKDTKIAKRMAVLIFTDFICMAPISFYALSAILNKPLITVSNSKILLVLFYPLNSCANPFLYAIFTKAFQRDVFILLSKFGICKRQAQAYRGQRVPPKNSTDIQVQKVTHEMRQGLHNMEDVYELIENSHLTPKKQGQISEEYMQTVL
#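 Competitive HTRF cAMP read-out (cryptate anti-cAMP antibody, cAMP-d2; 30 min, room temperature) in freshly harvested TSHR cells. Compounds added before TSH at EC80 (4nM final), followed by 2 hours' incubation at 37 deg C.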
# B2AR arrestin = beta2AR (human) beta-arrestin recruitment activity; P07550; beta-arrestin recruitment to beta2AR, cell-based reporter; Potency, µM (doses to about 46.1 µM), inactives show top-dose activation, usual class: activators; hit rate 0.02% among 330,000; AID 492947; active means well fitted activation curve with a large enough effect; inconclusive means small, poorly fitted or top-dose-only effect;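 further: potency means the concentration at half of the fitted maximal effect; 0% = DMSO controls and full agonism = EC100 isoproterenol or metaproterenol; nearly all actives have a fitted effect of over 65% in size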
# DRD3 agonist = agonists of human D3 dopamine receptor; max activation, %; AID 652048; D3R DiscoveRx beta-arrestin cells, luminescence, 90 min; hit rate 0.58% among 410,000; in the data active means max activation above about 30%; further: 0% is about no effect
#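 Cells at 1500/well, incubated overnight, then treated with pinned compounds (dopamine as control) for 90 min at 37 degrees C. DiscoveRx reagent added for 30 - 60 minutes at room temperature; luminescence read.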
# DRD3 antagonist = blocks the human D3 dopamine receptor. P35462. AID 652054. D3R cells, DiscoveRx beta-arrestin luminescence, antagonist mode; active compounds read low. hit rate 2.5% among 360,000. max response, negative = inhibition, %; in the data active means max response below about -50%; inconclusive means no clear call, values can overlap the other calls; further: on the % scale 0 is the no-effect control and ±100 the full control effect
#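 Cells expressing the human receptor were seeded at 1500 cells/well, incubated overnight at 37 degrees C in 5% CO2, then exposed to library compounds with dopamine controls for 90 minutes at 37 degrees C before luminescent detection.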
# Active calls of the source: *; ? = inconclusive; · = not tested or not shown; ! = a repeat was not active; [ ] = another dose, or the depositor's remark. Most compounds without a hit are left out; they make up all but 2.9% or so of the library.
SMILES,TSHR antagonist,B2AR arrestin,DRD3 agonist,DRD3 antagonist
Fc1ccc(N2CCN(C3CCC(c4ccccc4)CC3)CC2)cc1 (stereo not given),3,0%,-13,-82*
Brc1cccc(CNCCCN2CCOCC2)c1,0,0%,-13,?
NS(=O)(=O)c1ccc(CCNc2nc(CN3CCOCC3)nc3sc4c(c23)CCC4)cc1,-3,-1%,-13,-8
CCC1Nc2ncnc(N3CCc4ccccc4C3)c2N(Cc2ccc(Cl)cc2)C1=O (stereo not given),-17,-1%,-24,-8
CCn1nccc1C(=O)Nc1nc2ccccc2n1CCN1CCCCC1,-6,-1%,-6,-87*
COc1ccccc1Oc1ccc(S(=O)(=O)NCc2ccccn2)cc1,-4,0%,15,-79*
C=CCNC(=O)CN1CCN(C(c2ccccc2)c2ccccc2)CC1,11,0%,-25,-1
CCc1cccc(CC)c1NC(=O)c1cc(S(=O)(=O)N2CCc3ccccc32)cn1C,·,·,-17,·
CCc1ccccc1NC(=O)c1cnc2sc(N3CCCC3)nn2c1=O,·,·,7,·
Cc1ccc(NC(=O)NCCCl)cc1S(=O)(=O)N1CCOCC1,-5,0%,-11,19
CCOC(=O)C1CCCN(CCC(=O)Nc2ccc(C)cc2)C1 (stereo not given),9,0%,-7,-71*
CN(C(=O)c1ccc(NC(=O)Cc2cccc(NC(=O)C3CCN(C(=O)CCc4ccccc4)CC3)c2)cc1)C1CCCC1,8,0%,-18,?
Cc1c(N=NC2=C(O)CC(C)(C)CC2=O)c(=O)n(-c2ccccc2)n1C,-2,0%,-45,-63*
CC(CN1CCCCC1)OC(=O)c1cccc(F)c1 (stereo not given),-5,-1%,-24,-51*
CC1CCN(CCCNC(=O)CN2C(=O)CSc3ccc(S(=O)(=O)N4CCOCC4)cc32)CC1,-89*,0%,-7,1
O=C(NCC(=O)N(c1cccnc1)C(C(=O)NC1CCCC1)c1ccccc1)c1ccco1 (stereo not given),1,0%,52*,4
Cn1cncc1C#Cc1c(C=O)n(C)c2ccccc12,-22,0%,2,6
O=C(CSc1nc2c([nH]c3ccccc32)c(=O)n1-c1cccc(Cl)c1)NCC1CCCO1 (stereo not given),·,·,-6,·
CCOC(=O)c1c(NC(=O)Cc2ccccc2)sc2c1CCN(C)C2,16,0%,-11,?
CN(C)S(=O)(=O)Oc1cccc(C(=O)Nc2ccc(Cl)c(Cl)c2)c1,?,0%,5,-53*
COc1ccc(Br)cc1/C=C/c1ccc2cccc(O)c2n1,-11,0%,16,-24
CC1=C(C(=O)Nc2ccccc2)C(c2ccccc2Cl)n2ncc(C(=O)Nc3cccc(C)c3)c2N1 (stereo not given),·,·,-4,·
O=C(NCCN1CCCCC1)c1cc(COc2c(F)cccc2F)on1,19,-1%,-28,-62*
COC(=O)C1(Cc2cc(-c3ccccc3)no2)CCN(C(=O)OC(C)(C)C)CC1,4,0%,14,30
O=[N+]([O-])c1cccc(CN2CCCCCC2)c1,1,-5%,-25,-55*
SMILES,TSHR antagonist,B2AR arrestin,DRD3 agonist,DRD3 antagonist
COc1ccc(Cl)cc1Nc1ncnc2c1nc1n2CCCC1,·,·,3,·
CN(CCOC(=O)c1ccc2c(c1)OCCO2)Cc1ccccc1,-5,0%,0,-79*
O=C(Nc1c(C(=O)N2CCC(N3CCCCC3)CC2)oc2ccccc12)c1ccc(F)cc1,-7,1%,-10,-12
O=C(CSc1ccc(Cl)cc1)NC1CCCC1,0,0%,0,11
Cc1ccc(S(=O)(=O)Nc2ccc3c(c2)nc(CCN2CCCC2)n3C)cc1,3,-1%,-14,-57*
Cc1cc(C)cc(Nc2cc(C(=O)NC3CCC(C)CC3)c3ccccc3n2)c1 (stereo not given),·,·,-7,·
COCCN(C(=O)COC(=O)/C=C/c1ccco1)c1c(N)n(Cc2ccccc2)c(=O)[nH]c1=O,10,-1%,1,13
CCCC(=O)n1nc(-c2cccnc2)nc1NCc1ccc(OC)cc1,-2,0%,57*!,2
C=CCc1cc(Cl)ccc1OCCOCCNCCOC,3,0%,-30,-16
COc1ccc2c(c1)Sc1ccccc1N2CCN(C)C,-12,-2%,-20,-81*
Cc1nc(NCCc2ccc(S(N)(=O)=O)cc2)c2c3c(sc2n1)CCC3,-14,0%,35*,41
Cc1cc2nc(-c3cccc(NC(=O)COc4ccc(C(C)C)cc4)c3)oc2cc1C,·,·,3,·
COc1cccc(CN(C)C(=O)c2cc(-c3ccc(OC)c(OC)c3)nc3ccccc23)c1,-7,0%,34*,39
Cc1cccc(N2C(=O)CSC23C(=O)N(CC(=O)Nc2cccc(Cl)c2)c2ccccc23)c1 (stereo not given),·,·,32*,·
COc1cccc(C(=O)Nc2ccccc2OCc2cc(=O)n3cc(C)ccc3n2)c1,·,·,2,·
COc1ccc(NC(=O)C2C3C=CC(C3)C2C(=O)NCc2ccco2)c(OC)c1 (stereo not given),8,1%,0,-56*
COc1ccc([C@]23Cc4cc(OC)c(OC)cc4C(O2)C2=C(CCCC2=O)O3)cc1,·,-1%[9.22 µM],·,·
C=CCn1c(SCC(=O)Nc2sccc2C(N)=O)nc2sc(CC)cc2c1=O,-13,7%,35*,75
CCN1CCN(CCC(=O)Nc2cc(C)ccc2C)CC1,3,-1%,-12,12
COC(=O)C(=Cc1ccccc1[N+](=O)[O-])C(=O)OC,17,-1%,-6,-58*
O=[N+]([O-])c1ccc(O)c(/C=N/n2cnc3ccccc32)c1,?,0%,0,-15
COc1ccc2sc(-c3ccc(S(C)(=O)=O)cc3)c(C#CCO)c2c1,-78*,0%,3,30
Cc1c(O)c(=O)n(-c2ccccc2)n1C,30,0%,-68,-57*
CCCn1c(SCC(=O)Nc2cc(C)on2)nc2c1c(=O)n(C)c(=O)n2C,·,·,-3,-51*
O=S1(=O)CC(N2CCN(CC3CC3)CC2)CN1Cc1ccccc1 (stereo not given),·,·,-7,-61*
SMILES,TSHR antagonist,B2AR arrestin,DRD3 agonist,DRD3 antagonist
Cc1c(CN(C)CCc2ccccc2)c(=O)n(-c2ccccc2)n1C,15,0%,-29,-77*
CCCCCCC1CCC(C(=O)Nn2c(C)nc3ccccc3c2=O)CC1 (stereo not given),8,0%,30*,18
CC(=O)OCc1cc(-c2nn(C)c(=O)c3ccccc23)ccc1C,-21,0%,-2,-5
COc1ccc(Br)cc1Cn1nnc(C(=O)Nc2cccc(SC)c2)c1N,·,·,-6,·
O=C1/C(=C\c2ccccc2)CN(C(=O)CCN2CCCCC2)C/C1=C/c1ccccc1,·,·,-8,-62*
O=C1c2ccccc2C(=O)N1CCc1csc(-c2ccc(F)cc2)n1,-15,0%,30*,-11
CCOC(=O)c1ccc(NC(=O)c2ccc3c(c2)CCN3S(=O)(=O)c2ccc(Cl)cc2)cc1,·,·,-6,·
COc1ccc2c(c1)CC(C(=O)NCCN1CCN(c3cccc(C)c3C)CC1)CO2 (stereo not given),·,·,47*,·
CCc1cccc(C)c1NC(=O)Cn1cc2c(n1)CCCC2,·,·,-8,·
